# Results taken from PubChem BioAssay (Tox21).
# Where “and” joins values, the source holds several entries; their conditions need not be identical. Equal entries are not always repeated. Records with an inconclusive call do not appear. A number with no mark means an inactive call. Calls of active or inactive are those of the source. Calls follow the shape of the dose curve; as a rule, active = well fitted cell-killing curve with a large enough effect in the repeat runs; inconclusive = weak or mixed curves; inactive = no such curve, though single readings can be large or run the other way.
# Assay: qHTS assay to identify small molecule antagonists of the androgen receptor (AR) signaling pathway - cell viability counter screen (AID 743033; also: nearly all actives have a fitted effect of over 45% in size)
# Conditions: AR-bla HEK293 viability, CellTiter-Glo luminescence, 16 h; series mostly up to 58.5 µM; activity change, negative = cytotoxicity: at the top concentration
# Source text: National Center for Advancing Translational Sciences [NCATS]
# NIH Chemical Genomics Center [NCGC]
# U.S. Environmental Protection Agency [EPA]
# National Institutes of Environmental Health Sciences [NIEHS]
# National Toxicology Program [NTP]
# U.S. Food and Drug Administration [FDA]
# Androgen receptor (AR), a nuclear hormone receptor, plays a critical role in AR-dependent prostate cancer and other androgen related diseases. Endocrine disrupting chemicals (EDCs) and their interactions with steroid hormone receptors like AR may cause disruption of normal endocrine function as well as interfere with metabolic homeostasis, reproduction, developmental and behavioral functions. To identify the compounds that inhibit AR signaling, GeneBLAzer AR-UAS-bla-GripTite cell line (Invitrogen, Carlsbad, CA, USA) containing a beta-lactamase reporter gene under control of an Upstream Activator Sequence (UAS) stably integrated into HEK293 cells was used to screen the Tox21 10K compound library. The cytotoxicity of the Tox21 compound library against the AR-bla cell line was tested in parallel by measuring the cell viability using CellTiter-Glo assay in the same wells.
# Tox21 Assay Protocol Summary:
# AR-bla cells were dispensed at 2,000 cells/5 uL of assay medium per well into black wall/clear-bottom 1536-well plates using a Multidrop Combi (ThermoFisher Scientific, Waltham, MA) dispenser. After the assay plates were incubated at a 37C and 5% CO2 for 4 hr, 23 nL of compounds dissolved in DMSO, positive controls or DMSO only was transferred to the assay plate by a Pintool station (Kalypsys, San Diego, CA), followed by addition of 1 uL of agonist (R1881) in culture medium using a Bioraptr Flying Reagent Dispenser (FRD) workstation (Beckman Coulter, Indianapolis, IN, USA). The plates were incubated at a 37C and 5% CO2 for 16 h. After 1 uL of LiveBLAzerTM B/G FRET substrate was added using a Bioraptr FRD, the plates were incubated at room temperature for 2 h and fluorescence intensity was measured by an Envision plate reader (PerkinElmer, Shelton, CT). For cell viability readout that measures cytotoxicity, 4 ul/well of CellTiter-Glo reagent was added into the assay plates using a Bioraptr FRD. After 30 min incubation at room temperature, the luminescence intensity in the plates was measured using a ViewLux (PerkinElmer) plate reader.
# % is scaled to controls: 0 for no effect and ±100 for the full control effect; potency is read from the fitted curve at half-maximal effect.
SMILES,"activity change, negative = cytotoxicity",Potency
SCc1ccccc1,2.3% [at 78.9 µM],–
C[N+](C)(C)CC1CO1 (stereo not given),-1.28%,–
O=C(O)c1cc(Cl)ccc1Cl,1.55%,–
CCCCCBr,5.51% [at 78.9 µM],–
C#C[C@]1(O)CC[C@H]2[C@@H]3CCC4=CC(=O)CCC4=C3C=C[C@@]21CC,1.36%,–
CCCCCCCCP(=O)(O)O,7.03%,–
CC(C)C1(C)N=C(c2ncccc2C(=O)O)NC1=O (stereo not given),-11.8%,–
COC1=CC(=O)O[C@@H](/C=C/c2ccc3c(c2)OCO3)C1,-10.6%,–
CN[C@@H](C)[C@H](O)c1ccccc1,13%,–
CCC[N+](CCC)(CCC)CCC,5.55%,–
C[CH2][Hg][S]c1ccccc1C(=O)O,–,10.7 µM (active) and 4.9 µM (active)
C=CCc1ccccc1O,-0.795%,–
CNC(=O)Oc1cccc(N=CN(C)C)c1,-0.866%,–
Cc1ccc(N)c(C)c1,–,inactive
ClCc1ccccc1Cl,2.59% [at 78.9 µM],–
C[N+]1(CCC(C(N)=O)(c2ccccc2)c2ccccc2)CCCCC1,-15.9%,–
COC(=O)Cc1ccccc1,-0.713%,–
CN(C)C(=O)Nc1cccc(OC(=O)NC(C)(C)C)c1,1.79%,–
CCC(C)Cl (stereo not given),5.56%,–
CC(Oc1cccc(Cl)c1)C(=O)O (stereo not given),-2.1%,–

SMILES,"activity change, negative = cytotoxicity",Potency
O=C(O)COc1cc(Cl)c(Cl)cc1Cl,–,inactive
C[N+](C)(C)CCOC(=O)C(O)(c1ccccc1)c1ccccc1,2.32%,–
CC[N+]1(CCOC(=O)C(O)(c2ccccc2)c2ccccc2)CCCCC1,4.53%,–
O=C(N[C@H]1CN2CCC1CC2)c1ccc2c(c1)OCCO2,7.28%,–
C=CC(=O)OCC,-4.46% [at 78.9 µM],–
CC(Cl)C(=O)O (stereo not given),-2.01% [at 78.9 µM],–
CC(C)c1ccc(NC(=O)N(C)C)cc1,-12.5%,–
CC(C)[C@@H](C(=O)O[C@@H](C#N)c1cccc(Oc2ccccc2)c1)c1ccc(Cl)cc1,–,inactive
CCOP(=O)(O)C(N)=O,2.87%,–
CC(C)CCCCCCCOC(=O)c1ccccc1C(=O)OCCCCCCCC(C)C,3.35%,–
O=[N+]([O-])c1cc(Cl)c(Cl)cc1Cl,-10.2%,–
CN1CC[C@]23c4c5ccc(O)c4O[C@H]2[C@@H](O)CC[C@H]3[C@H]1C5,6.32%,–
CCCCCl,–,inactive
O=[N+]([O-])O[C@H]1CO[C@H]2[C@@H]1OC[C@H]2O[N+](=O)[O-],3.16%,–
C=CC(C)(CCC=C(C)C)OC(=O)c1ccccc1N (stereo not given),2.03% [at 78.9 µM],–
Cc1cnc(C2=NC(C)(C(C)C)C(=O)N2)c(C(=O)O)c1 (stereo not given),0.767%,–
C[C@H](N)[C@H](O)c1ccc(O)c(O)c1,4.81%,–
O=C([O-])c1ccccn1.O=C([O-])c1ccccn1.O=C([O-])c1ccccn1.[Cr+3],4.03%,–
CCCCC(CC)CO[N+](=O)[O-] (stereo not given),-0.269%,–
Cc1nnc(-c2ccccc2)c(=O)n1N,6.2%,–
